HTR5A ag ctr – activates human HTR5A in OPRM1-OPRD1 agonist counter-screen. 340,000 compounds, 0.61% hits. HTR5A agonist assay, luminescence, cell-based. activation, % at 9.3 µM; in the data active means activation mostly above about 9.5%, no sharp cut-off; inactive means mostly below about 7.6%;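 further: 0% = cells with vehicle only and 100% = reference agonist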
Target sequence (P47898 whole entry, looked up): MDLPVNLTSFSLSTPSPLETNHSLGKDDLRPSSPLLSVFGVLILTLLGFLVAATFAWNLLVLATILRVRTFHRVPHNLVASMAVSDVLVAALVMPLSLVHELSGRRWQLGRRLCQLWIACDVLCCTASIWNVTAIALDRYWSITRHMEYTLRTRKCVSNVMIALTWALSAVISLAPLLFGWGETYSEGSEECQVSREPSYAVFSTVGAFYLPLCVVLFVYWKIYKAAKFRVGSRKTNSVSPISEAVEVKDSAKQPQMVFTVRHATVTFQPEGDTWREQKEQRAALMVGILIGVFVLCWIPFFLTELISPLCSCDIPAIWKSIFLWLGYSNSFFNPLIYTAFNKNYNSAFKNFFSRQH
HTR5A inv ag – inverse agonist of human HTR5A in OPRM1-OPRD1 counter-screen | P47898 | HTR5A cell line, luminescence, inverse agonism | inhibition, % at 9.3 µM | 340,000 compounds, 0.083% hits; in the data active means inhibition mostly above about 23%, no sharp cut-off; inactive means mostly below about 18%;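 further: 0% = cells with DMSO and 100% = no-cell wells with DMSO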
beta cell repl – inducers of beta-cell replication in MIN6 cells. 330,000 compounds, 0.29% hits. MIN6 cells proliferation, ATPlite luminescence, 48 h; cells starved in 0.2% serum; 100% = growth in 10% serum. proliferation, % at 10 µM;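 active means compounds whose signal lies at least 3.5 SD above the mean of all wells on their plate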;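 further: 0% = DMSO-treated cells in low-serum medium and 100% = 10% serum control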
OPRM1-OPRD1 ag – OPRM1-OPRD1 heterodimerization agonism; cells, luminescence; AID 504326; 340,000 compounds, 0.3% hits; P35372+P41143; activation, % at 9.3 µM; in the data active means activation above about 18%;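 further: 0% = vehicle-treated cells and 100% = reference agonist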
MOR-DOR inv ag – mu-delta opioid heterodimer inverse agonism. P35372+P41143. cell-based MOR-DOR heterodimer luminescence. inhibition, % at 9.3 µM. 340,000 compounds, 0.21% hits. AID 504357; in the data active means inhibition above about 22%, passing the limit was not always enough;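 further: 0% = cells with DMSO and 100% = wells without cells with DMSO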
V-ATPase pH – regulators of yeast V-ATPase proton transport; S. cerevisiae, pHLuorin cytosolic pH fluorescence; 350,000 compounds, 0.37% hits; response, % at 10 µM; AID 504577; in the data active means response mostly above about 7.3%, no sharp cut-off; inactive means mostly below about 5.4%; further: actives read high
* = called active by the depositor; i = inactive; / = no result given. An excerpt weighted towards active compounds, which were near 1.7% of everything screened.

SMILES | HTR5A ag ctr | HTR5A inv ag | beta cell repl | OPRM1-OPRD1 ag | MOR-DOR inv ag | V-ATPase pH
COc1cccc(-c2nc(NCc3cccnc3)c3ccccc3n2)c1O | 11* | -39 | 2 | -1 | 5 | 6
COc1ccc(CN(C(=O)c2ccco2)C2CCS(=O)(=O)C2)cc1 (stereo not drawn) | -7 | 17 | -2 | -2 | 12 | -4
O=C1CCN(C(=O)Nc2cccc(Cl)c2)N1 | 11* | 18 | -1 | 0 | 2 | 2
Cc1cccc(Nc2nc(CC(=O)O)cs2)c1 | 11* | 5 | 1 | 0 | 1 | -3
N#Cc1c(C(F)(F)F)cc(-c2ccccc2)[nH]c1=O | 0 | 1 | -4 | -1 | 8 | -2
CC1=NNC(=O)/C1=C\c1cn(-c2ccccc2)nc1-c1ccc(F)cc1 | 17* | -46 | / | 7 | -34 | -6
COC(=O)CCC(=O)N1CCC(Oc2cccc(C(=O)NCc3ccccn3)c2)CC1 | / | / | / | / | / | 4
CCC1Nc2ncnc(N3CCN(c4ccccc4)CC3)c2N(Cc2ccc(OC)cc2)C1=O (stereo not drawn) | -16 | 52* | -1 | -12 | 57* | 2
COc1ccccc1C1CCN(C(=O)c2ccccc2)CC1 | 6 | -21 | 0 | -1 | 4 | 2
COC(=O)c1ccc(NC(=S)N2CCN(C)CC2)cc1 | 13* | -36 | 1 | -2 | 7 | 2
Cc1cccc(NC(=O)C2(c3ccccc3)CCOCC2)c1 | 0 | 0 | -3 | -1 | 4 | 0
C[C@@H]1CN([C@H](C)CO)C(=O)CCCn2nncc2CO[C@H]1CN(C)Cc1ccc2cccnc2c1 | / | / | / | / | / | 2
CC(C)CC1(C)NC(=O)N(CC(=O)N2C(C)CCCC2C)C1=O (stereo not drawn) | 13* | 3 | 0 | -2 | 8 | 0
CC1CCC(NC(=O)C(C)N2C(=O)C3CCCCC3C2=O)CC1 (stereo not drawn) | -1 | 2 | 0 | -2 | 7 | 1
COC(=O)Cc1csc(Nc2ccccc2)n1 | 0 | -2 | 0 | -2 | 9 | -1
CC(C)N(C(=O)[C@H]1C[C@H](CC(=O)NCC23CC4CC(CC(C4)C2)C3)C(=O)N2CCc3c([nH]c4ccc(Cl)cc34)[C@]12C)C(C)C | 4.2* | -14 | / | 2 | -8 | -3
CC(CCc1ccccc1)NC(=O)COC(=O)c1ccccc1O (stereo not drawn) | 3 | -7 | -2 | -2 | 10 | -4
Nc1cc(Cl)ccc1Oc1ccc2ccccc2c1 | 8 | 11 | -2 | 8 | -42 | 16*
O=C(NCc1ccccc1CN1CCCC1)c1cccc(S(=O)(=O)N2CCOCC2)c1 | -5 | 13 | -3 | -3 | 13 | 0
COc1ccc2[nH]c3c(c2c1)CCN1C(=O)C(CC(=O)NCC24CC5CC(CC(C5)C2)C4)C[C@H](C(=O)N2CCOCC2)[C@@]31CCC1CCCC1 (stereo partly drawn) | 4.4* | -15 | / | 0 | 0 | 1
C/C(CC(=O)Nc1ccc(C)c(Cl)c1)=N\NC(=O)Cc1ccccc1 | 12* | -32 | 0 | 1 | -7 | 1
C=CCn1c(SCC(=O)Nc2ccc(C(=O)OC(C)C)cc2)nnc1-c1cccs1 | 9.0* | -18 | 1 | 3 | -19 | -5
CC(C)OC(=O)CSc1nnc(SCc2cccc3ccccc23)s1 | -3 | -10 | -1 | -1 | 5 | 0
Cc1cccc(Cl)c1NC(=S)NN | 13* | 9 | -2 | -2 | 8 | -2
CN(C(=O)CSc1nnc(-c2ccc(F)cc2)n1C)C1CCS(=O)(=O)C1 (stereo not drawn) | 1 | -19 | -2 | 1 | -2 | 10*
SMILES | HTR5A ag ctr | HTR5A inv ag | beta cell repl | OPRM1-OPRD1 ag | MOR-DOR inv ag | V-ATPase pH
O=C(O)COc1ccccc1/C=N/NC(=O)c1cc(-c2ccccc2)nc2ccccc12 | -4 | 22 | 2 | -1 | 7 | -1
COc1ccc(N2C(=NC(=O)CCC3CCCC3)SC3CS(=O)(=O)CC32)cc1 (stereo not drawn) | 3 | -12 | -2 | -1 | 4 | 8
C[C@@]12CCC=C[C@H]1[C@H](c1ccc(C(F)(F)F)cc1)N(Cc1ccccc1)C2=O | 13* | -2 | -7 | 1 | -7 | 2
Cc1nc(SCC(=O)NCC2CCCO2)c2c(C)c(C)sc2n1 (stereo not drawn) | 8 | -19 | 1 | 1 | -4 | 13*
N#Cc1c2ccc(OCC(N)=O)cc2n2ccccc12 | 2 | 4 | 8.1* | 4 | -21 | -3
Cc1ccccc1C(=O)NC(CC(C)C)C(=O)OCC(=O)c1c(N)n(C)c(=O)n(C)c1=O (stereo not drawn) | 1 | -6 | -2 | -1 | 5 | 3
O=C(NC1CC1)c1cccc(NC(=O)c2cnn(-c3ccccc3)n2)c1 | 2 | -5 | -2 | 1 | -5 | -5
Cc1ccc2[nH]c(=O)c(COC(=O)c3cccs3)cc2c1 | -3 | -1 | 0 | 7 | -38 | 5
O=S(=O)(/N=C(/Nc1cccnc1)c1ccccc1)c1ccc(F)cc1F | 14* | -35 | -1 | -4 | 14 | -1
CCC(=O)N1CCc2cc(Br)cc(S(=O)(=O)NCC3CCCO3)c21 (stereo not drawn) | 3 | 12 | 2 | 0 | 2 | 14*
CCOc1ccc(NC(=S)N2CCN(CCN3C(=O)c4cccc5cccc(c45)C3=O)CC2)cc1 | 3 | -9 | 3 | 1 | -5 | -1
CSc1ccccc1NC(=O)c1cc(-c2cccnc2)nc2ccc(Br)cc12 | 13* | -33 | -6 | 0 | -1 | -1
COc1ccc(S(=O)(=O)N2CCOCC2)cc1NC(=O)CSc1ncccn1 | 11* | -44 | 1 | -1 | 8 | -3
O=S(=O)(NCc1nnnn1-c1ccc(F)cc1)c1ccc(F)cc1 | / | / | / | / | / | 1
CCC(=O)N1N=C(c2ccc(NS(=O)(=O)c3ccccc3)cc2)CC1c1ccco1 (stereo not drawn) | 11 | -1 | 2 | 3 | -12 | 2
O=C1C(Cc2ccccc2)Nc2ncnc(N3CCN(c4ccccc4)CC3)c2N1Cc1ccc(Br)cc1 (stereo not drawn) | -22 | 59* | -5 | -15 | 68* | -4
CCn1c(SCC(=O)Nc2ccc3c(c2)oc2ccccc23)nnc1-c1ccc(N)cc1 | 11* | -21 | -4 | 14 | -80 | 1
C(=C\c1ccncc1)/c1ccncc1 | 1 | -4 | -4 | -2 | 9 | -4
CC(C)(C)S(=O)N1Cc2ccc(CO)cc2[C@@H]1CCO (stereo partly drawn) | -3 | 9 | / | 3 | -12 | -1
CCCCCCN(C(=O)CCl)c1ccccc1 | 64* | -7 | -6 | 53* | -271 | 1
O=C(CN(C1CCCCC1)S(=O)(=O)c1ccc(F)cc1)NCC1CCCO1 (stereo not drawn) | 17* | -61 | / | 16 | -85 | 1
COc1ccc(C(=O)/C=C/C(=O)N(CC(=O)NC2CCCCC2)CC2CCCO2)c(O)c1 (stereo not drawn) | 2 | -5 | -5 | -6 | 33* | 7
CC(OC(=O)c1ccccn1)C(=O)Nc1ccc(C(F)(F)F)cc1 (stereo not drawn) | 2 | -6 | -6 | -2 | 9 | -4
COc1ccc(/C=N/Nc2cc(C)nc3ccccc23)cc1 | 7 | -26 | -5 | 8 | -40 | 5

Bioassay records as filed in PubChem.
